# Among all 290,000 compounds or so, about 1,000 (0.34%) were called active. Rule as the data show it: active = inhibition above about 50% (passing the limit was not always enough); inconclusive = no clear call, values can overlap the other calls. The sample as a whole holds a higher share of actives than the screen did.
# Molecular target: SUMO-conjugating enzyme UBC9 (Homo sapiens) (UniProt P63279)
# Assay: inhibitors of in vitro SUMOylation cascade, primary screen, biochemical, HTRF, uHTS (AID 2006)
# Details: HTRF SUMOylation assay, SAE1/SAE2 + UBC9, in vitro, at 35 µM, stronger effect = higher value
# Chain of SUMO-conjugating enzyme UBC9 (Homo sapiens) (P63279 whole entry, looked up): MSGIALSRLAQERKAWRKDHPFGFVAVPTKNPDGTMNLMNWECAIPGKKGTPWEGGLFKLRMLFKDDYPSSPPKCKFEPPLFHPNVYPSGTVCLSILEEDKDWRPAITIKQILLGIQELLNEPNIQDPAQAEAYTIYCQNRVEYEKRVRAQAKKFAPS
Structure (SMILES),inhibition,inhibition (average of repeat tests) [%]
COc1ccc2oc(=O)c(C(=O)NCc3ccccn3)cc2c1,31.2% (inactive),
Cc1c(C)c2c(OCC(=O)N[C@@H](C(=O)O)c3ccccc3)cc3c(c2oc1=O)CCC(C)(C)O3,44% (inactive),
CCc1nc2cccnc2n1-c1ccc(C(=O)O)cc1,10.1% (inactive),
Oc1ccc(CNc2ccccc2O)cc1,2.9% (inactive),
O=[N+]([O-])c1cc(Cl)cc(/C=N/NC(=S)Nc2cc(S(=O)(=O)N3CCOCC3)ccc2Cl)c1O,99.5% (active),
O=[N+]([O-])c1c(NCCO)cc(Sc2nc3ccccc3s2)c2nonc12,90.1% (active),
CCOC(=O)C1CCN(S(=O)(=O)c2ccc3c(c2)N(C)C(=O)CC(=O)N3C)CC1,10.1% (inactive),
Cc1cc(C(F)F)nn1CC(=O)NC1CCCCCC1,2.2% (inactive),
Cc1ccc(C)c(NC(=O)NNC(=O)c2ccc3ccccc3c2O)c1,4.2% (inactive),
O=C(CN1CCC(NC(=O)C2CC2)CC1)Nc1ccccc1[N+](=O)[O-],2.3% (inactive),
CCC(=O)Nc1nnc(S(=O)(=O)N(CC(C)C)c2ccccc2)s1,-0.8% (inactive),
Cc1ccc(CNC(=O)Cc2cn(C)c3ccccc23)cc1,-1.9% (inactive),
COc1ccc(CCNC(=O)CCCCCNC(=O)N2CCn3c2nc2ccccc23)cc1OC,15.4% (inactive),
COc1ccc(N2CCN(C3CCCCC3NS(=O)(=O)c3ccccc3)CC2)cc1 (configuration not stated),-12.9% (inactive),
COCCNC(=O)Nc1ccc2nc(-c3ccco3)c(-c3ccco3)nc2c1,95.3% (active),62.6
Nc1ccc2nc3c(=O)[nH]c(=S)[nH]c3nc2c1,93.4% (active),
CC1=C(C(=O)OC2CCCCC2)C(c2cccnc2)n2ncnc2N1 (configuration not stated),-7.1% (inactive),
CN(C(=O)COC(=O)c1nc(Cl)ccc1Cl)C1CCS(=O)(=O)C1 (configuration not stated),-3.6% (inactive),
CC(=O)N1CCN(CC(=O)Nc2ccc(C)c(F)c2)CC1,6% (inactive),
CCOc1ccc(NC(=O)CN2CCN(CC(=O)Nc3ccc(OC)cc3)CC2)cc1,-4.3% (inactive),
COc1ccc(CN2CCOC2=O)cc1OC,-0.8% (inactive),

Structure (SMILES),inhibition,inhibition (average of repeat tests) [%]
O=C(COC(=O)c1cccs1)Nc1ccccc1Cl,-14.2% (inactive),
Cc1ccc(NS(=O)(=O)c2ccc(-c3coc(C)n3)cc2)c(C)c1,-8.6% (inactive),
CC(=O)N1c2ccc(S(=O)(=O)N3CCC(C(=O)NC4CCCC(C)C4C)CC3)cc2CC1C (configuration not stated),-4.4% (inactive),
CCc1nccn1CCC(=O)N1CCCC(N2CCN(c3ccccc3F)CC2)C1 (configuration not stated),4.2% (inactive),
COc1ccc(CN2CCNC(=O)C2CC(=O)NCc2cn[nH]c2-c2ccccc2)c(F)c1 (configuration not stated),-2.8% (inactive),
CCOC(=O)C1=C(c2ccc(OC)cc2)C(=O)c2ccccc2C1=O,5.9% (inactive),
O=C(N/C(=C/c1ccc(Cl)cc1)C(=O)N1CCCCC1)c1ccco1,22% (inactive),
O=C(CN1CCN(S(=O)(=O)c2ccc(F)cc2)CC1)NC1CC1,8.8% (inactive),
CCOc1ccc(OCc2ccc(C(=O)N(C)c3ccccc3)o2)cc1,5% (inactive),
Cc1ccc(OCc2n[nH]c(=S)n2-c2ccc(C)cc2)cc1,3.7% (inactive),
CC1(C(=O)NCCc2c[nH]c3ccccc23)C=CC2(CCCCC2)N1C(=O)c1ccccc1 (configuration not stated),0.3% (inactive),
Cc1cccc(C(=O)Nc2ccc(Oc3cnccn3)cc2)c1,10.4% (inactive),
CCOC(=O)c1c(-c2ccccc2)oc2cc(Br)c(O)cc12,6.4% (inactive),
O=c1[nH]c2c(c(=O)n1Cc1ccccc1)CCC2,14.7% (inactive),
CN(C)S(=O)(=O)c1cccc(-c2nn(-c3ccccc3)cc2/C=C2\SC(=S)N(CC(=O)O)C2=O)c1,37.3% (inactive),
CC(=O)N/C(=N/c1nc(C)cc(C)n1)Nc1ccc(F)cc1F,10.8% (inactive),
COc1ccc2c(C)c(CCC(=O)NC3CC3)c(=O)oc2c1C,15.9% (inactive),
C=CCN(CC=C)S(=O)(=O)c1ccc(C(=O)Nc2nc3c(s2)CCc2ccccc2-3)cc1,-14.9% (inactive),
CC(=O)NCC(=O)N1CCC(n2nccc2NC(=O)CCCc2ccccc2)CC1,-2.9% (inactive),
COc1cccc(-n2c(=S)sc3c(=O)n(-c4ccccc4C)c(SCC(=O)O)nc32)c1,6.2% (inactive),
COc1cc(/C(=C/c2ccccc2)c2ccccc2)c2c(c1)oc1ccccc12,12.7% (inactive),

Structure (SMILES),inhibition,inhibition (average of repeat tests) [%]
Cc1ccc(-c2nn(-c3ccccc3)cc2/C=C2\SC(=S)N(CCCCCC(=O)O)C2=O)o1,55.1% (active),59.6
O=c1c(/C=N/O)coc2ccc(Cl)cc12,8.4% (inactive),
CC(C)c1nc(CNC(=O)CC2C(=O)NCCN2Cc2cccc(F)c2F)cs1 (configuration not stated),-7.6% (inactive),
N#CC1(NC(=O)COC(=O)CCN=C2NS(=O)(=O)c3ccccc32)CCCCC1,2.6% (inactive),
COc1ccccc1NC(=O)CSc1nc2sc3c(c2c(=O)n1-c1ccccc1)CCN(C)C3,-8.5% (inactive),
CSc1nnc(SCc2nc3sc(C(=O)O)c(C)c3c(=O)[nH]2)s1,50.2% (active),70.2
CCOC(=O)/C(=N\Nc1ccccc1[N+](=O)[O-])c1csc(Nc2ccccc2)n1,10.4% (inactive),
COc1cc(NC(=O)c2cncc(-c3ccc(C#N)cc3)c2)cc(C(=O)Nc2cccc(C(F)(F)F)c2)c1,71.3% (active),53.1
CCc1ccc(C(=O)NC(=S)Nc2ccccc2N2CCOCC2)cc1,-0.7% (inactive),
Cc1ccc2nc(-c3ccncc3)cc(C(=O)Nc3ccc(OC(F)F)cc3)c2c1,61.9% (active),
CC1CCCCN1C(=O)CCS(=O)(=O)Cc1ccccc1 (configuration not stated),18.6% (inactive),
O=C(/C=C/c1ccc(Cl)cc1)NCCCn1ccnc1,12.9% (inactive),
CC(=O)N1CCC(N(C(=O)Nc2ccc(Cl)cc2)C(C)C)CC1,13.1% (inactive),
CC1CCCCC1NC(=O)CSc1nnc(-c2ccncc2)n1CCCN(C)C (configuration not stated),8.9% (inactive),
O=C(CN1CCN(c2ccc(O)cc2)CC1)Nc1cc(S(=O)(=O)N2CCOCC2)ccc1Cl,25.4% (inactive),
O=C1CN(C(=O)c2cc(F)cc(F)c2)c2ccccc2N1,6.7% (inactive),
CN(C(=O)COC(=O)c1cc(-c2ccco2)nc2ccccc12)C1CCS(=O)(=O)C1 (configuration not stated),51.3% (active),
CCOC(=O)c1c(C)[nH]c2c1-c1ccccc1C(=O)C2=O,86.9% (active),
COc1ccc(N(C)C(=O)C2CCN(S(=O)(=O)c3cccc4nsnc34)CC2)cc1,11.4% (inactive),
COCCNC(=O)c1ccc2nc(Cc3ccc(OC)c(OC)c3)oc2c1,4.2% (inactive),
O=C(Cc1c(Cl)cccc1Cl)NC1CC1,11% (inactive),

# Reference: PubChem BioAssay AID2006 (Sanford-Burnham Center for Chemical Genomics, 2009)
